# Assay results: PubChem BioAssay (Tox21)
# Values joined by “and” are separate entries in the source; they are usually repeats but may differ in a detail not shown here. Equal values may be shown once. Inconclusive results are not listed. Where a call stands in place of a potency, no number is given. Some compounds were tested as several samples or in several runs, with calls that do not always agree. Active and inactive are the calls of the source. The call rests on the fitted dose curve; in most records, active means well fitted curve in the direction sought with a large enough effect in the repeat runs; inconclusive means weak or mixed curves; inactive means no such curve, though single readings can be large; an effect the other way counts as inactive or inconclusive.
# Legend:
# [1] = Human pregnane X receptor (PXR) small molecule agonists, qHTS cell viability counter screen (AID 1346977); further: nearly all actives have a fitted effect of over 50% in size; further: potency means the concentration at half of the fitted maximal effect
# Summary of the method: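 PXR-Luc HepG2 cells in medium with 5% charcoal-stripped FBS were pre-incubated 5hr, then exposed to compounds for 24hr at 37C. Viability was read in the same wells by CellTiter-Fluor fluorescence, reagent added after 23hr with a 1hr incubation.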
# [2] = Caspase-3/7 induction in HepG2 cells by small molecules, qHTS assay (AID 1346978); further: nearly all actives have a fitted effect of over 15% in size
# Summary of the method: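 Wild-type HepG2 cells (2,000/well) were settled 5 h at 37 C, 5% CO2, then exposed to compounds in DMSO for 17 h. Caspase-3/7 activity was read by luminescence 30 min after adding Caspase-Glo 3/7 reagent at room temperature.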
# [3] = Caspase-3/7 induction in CHO-K1 cells by small molecules, qHTS cell viability counter screen (AID 1346979); further: nearly all actives have a fitted effect of over 35% in size; further: potency means the concentration at half of the fitted maximal effect
# Summary of the method: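 Wild-type CHO-K1 cells were seeded at 1,500 per well, rested 5hr at 37 C, then exposed to compounds in DMSO. After 16hr, CellTiter-Fluor reagent was added and fluorescence read 1hr later as the viability measure.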
# [4] = Caspase-3/7 induction in CHO-K1 cells by small molecules, qHTS assay (AID 1346980); further: nearly all actives have a fitted effect of over 15% in size
# Summary of the method: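 Wild-type cells were seeded at 1,500 per well and settled 5 hr at 37 C, 5% CO2, then exposed to DMSO-dissolved compounds for 17 hr. Caspase-Glo 3/7 reagent was added, and luminescence was read after 30min at room temperature.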
# [5] = Caspase-3/7 induction in HepG2 cells by small molecules, qHTS cell viability counter screen (AID 1346981); further: nearly all actives have a fitted effect of over 30% in size; further: potency means the concentration at half of the fitted maximal effect; on activity change, negative = cytotoxicity: series mostly up to about 92 µM
# Summary of the method: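 Viability determined by CellTiter-Fluor fluorescence in HepG2 wells also used for the luminescent Caspase-Glo 3/7 read. Compounds were present for 16 hr at 37 C, 5% CO2 before reagent addition.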
# [6] = target: Nuclear receptor subfamily 1 group I member 2 (Homo sapiens) (UniProt O75469); test: Human pregnane X receptor (PXR) small molecule agonists, qHTS assay (AID 1346982); further: nearly all actives have a fitted effect of over 35% in size; further: potency means the concentration at half of the fitted maximal effect
# Nuclear receptor subfamily 1 group I member 2 (Homo sapiens), sequence (O75469 whole entry, looked up): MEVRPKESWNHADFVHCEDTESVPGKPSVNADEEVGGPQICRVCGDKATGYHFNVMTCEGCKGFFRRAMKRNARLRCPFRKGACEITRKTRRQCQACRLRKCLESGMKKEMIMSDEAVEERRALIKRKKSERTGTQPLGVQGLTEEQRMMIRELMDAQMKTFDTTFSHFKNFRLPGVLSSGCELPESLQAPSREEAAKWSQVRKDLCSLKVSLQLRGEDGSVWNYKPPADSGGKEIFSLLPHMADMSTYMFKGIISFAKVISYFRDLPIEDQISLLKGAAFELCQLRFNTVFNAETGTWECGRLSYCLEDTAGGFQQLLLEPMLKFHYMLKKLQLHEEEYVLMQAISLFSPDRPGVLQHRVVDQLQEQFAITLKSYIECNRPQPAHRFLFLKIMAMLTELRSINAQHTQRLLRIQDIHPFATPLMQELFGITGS
# Summary of the method: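 Compound-induced hPXR transactivation of a CYP3A4 luciferase reporter was scored in HepG2 PXR-Luc cells over 24 hr at 37 C, 5% CO2, by luminescence.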
# [7] = target: Cytochrome P450 2D6 (Homo sapiens) (UniProt P10635); test: Cytochrome P450 Family 2 Subfamily D Member 6 (CYP2D6) small molecule antagonists: luciferase reporter qHTS assay (AID 1671196); further: nearly all actives have a fitted effect of over 50% in size; further: potency means the concentration at half of the fitted maximal effect; on activity change, negative = inhibition: series mostly up to about 120 µM
# Cytochrome P450 2D6 (Homo sapiens), sequence (P10635 whole entry, looked up): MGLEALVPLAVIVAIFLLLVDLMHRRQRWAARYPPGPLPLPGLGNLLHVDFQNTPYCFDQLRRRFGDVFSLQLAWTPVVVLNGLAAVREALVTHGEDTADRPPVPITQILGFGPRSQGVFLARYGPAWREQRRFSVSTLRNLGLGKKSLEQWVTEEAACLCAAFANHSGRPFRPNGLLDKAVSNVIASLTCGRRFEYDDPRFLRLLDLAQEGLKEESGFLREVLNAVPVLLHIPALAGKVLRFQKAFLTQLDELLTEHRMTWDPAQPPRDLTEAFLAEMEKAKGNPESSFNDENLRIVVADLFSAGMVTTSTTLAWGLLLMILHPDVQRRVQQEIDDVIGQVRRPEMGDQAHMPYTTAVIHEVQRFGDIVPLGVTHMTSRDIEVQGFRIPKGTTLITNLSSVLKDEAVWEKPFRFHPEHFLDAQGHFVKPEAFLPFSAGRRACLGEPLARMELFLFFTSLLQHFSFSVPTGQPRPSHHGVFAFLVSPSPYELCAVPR
# Summary of the method: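 Each well received CYP2D6 with its proluciferin substrate and chemical, sat 10 min, then got NADPH regeneration solution for 1 h at room temperature. Luminescence in RLU served as the activity measure.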
# [8] = target: Nuclear receptor subfamily 1 group I member 2 (Homo sapiens) (UniProt O75469); test: CYP3A4 induction through human pregnane X receptor (PXR) by small molecules, qHTS assay (AID 1346984); further: nearly all actives have a fitted effect of over 40% in size
# Summary of the method: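 Readings come from a luciferase reporter: DPX-2 cells, which are HepG2 cotransfected with PXR and a CYP3A4-promoter construct, were exposed to test compounds for 24 h at 37C before One-Glo detection.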
# [9] = target: Nuclear receptor subfamily 1 group I member 2 (Homo sapiens) (UniProt O75469); test: Human pregnane X receptor (PXR) activation by small molecules, qHTS assay (AID 1346985); further: nearly all actives have a fitted effect of over 40% in size
# Summary of the method: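 DPX-2 cells (HepG2 co-transfected with a PXR response element and a CYP3A4-promoter luciferase construct) were seeded at 2,000 per well, rested 5 hr at 37C, then exposed to DMSO-dissolved compounds for 24 hr. Activation was read as luciferase luminescence.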
smiles,measurement,setting,value
O=C(O)O,"activity change, negative = cytotoxicity",[1],1.04% [at 8.39 µM] (inactive)
same,caspase activation,[2],0.0124% [at 8.39 µM] (inactive)
same,"activity change, negative = cytotoxicity",[3],0.8% [at 8.39 µM] (inactive)
same,caspase-3/7 activation,[4],0.298% [at 8.39 µM] (inactive)
same,"activity change, negative = cytotoxicity",[5],-0.291% [at 8.39 µM] (inactive)
same,activation,[6],4.39% [at 8.39 µM] (inactive)
same,"activity change, negative = inhibition",[7],-1.63% [at 10.5 µM] (inactive)
CCCC[P+](C)(CCCC)CCCC,Potency,[1],inactive
same,Potency,[2],inactive
same,Potency,[3],inactive
same,Potency,[4],inactive
same,Potency,[5],inactive
same,Potency,[6],61.9 µM (active)
same,Potency,[7],0.203 µM (active)
O=c1[nH]c(=O)n([C@H]2C[C@H](O)[C@@H](CO)O2)cc1F,Potency,[1],inactive
same,Potency,[2],inactive
same,Potency,[3],inactive
same,Potency,[4],inactive
same,Potency,[5],inactive
same,Potency,[8],inactive
same,Potency,[7],inactive
Cc1cccc(C(=O)O)c1O,Potency,[1],inactive
same,Potency,[2],inactive
same,Potency,[3],inactive
same,Potency,[4],inactive
same,Potency,[5],inactive
same,Potency,[8],inactive
same,Potency,[9],inactive
same,Potency,[7],inactive
FC(F)(F)c1cccc(Cl)c1,Potency,[1],inactive
same,Potency,[2],inactive
same,Potency,[3],inactive
same,Potency,[4],inactive
same,Potency,[5],inactive
same,Potency,[6],inactive
same,Potency,[7],inactive
CCC(=O)OC(=O)CC,Potency,[1],inactive
same,Potency,[2],inactive
same,Potency,[3],inactive
same,Potency,[4],inactive
same,Potency,[5],inactive
same,Potency,[6],inactive
same,Potency,[7],62.8 µM (active)
CCN(CCN)c1cccc(C)c1,Potency,[1],inactive
same,Potency,[2],inactive
same,Potency,[3],inactive
same,Potency,[4],inactive
same,Potency,[5],inactive
same,Potency,[6],61.7 µM (active) and 61.1 µM (active)
same,Potency,[7],2.54 µM (active) and 10 µM (active)
CC(=O)OCC=C(C)C,Potency,[1],inactive
same,Potency,[2],inactive
same,Potency,[3],inactive
same,Potency,[4],inactive
same,Potency,[5],inactive
same,Potency,[6],inactive
same,Potency,[7],inactive
C#Cc1ccc(-c2ccccc2F)cc1,Potency,[1],inactive
same,Potency,[2],inactive
same,Potency,[3],inactive
same,Potency,[4],inactive
same,Potency,[5],inactive
same,Potency,[6],inactive
same,Potency,[7],inactive
OC/C=C/CO,Potency,[1],inactive
same,Potency,[2],inactive
same,Potency,[3],inactive
same,Potency,[4],inactive
same,Potency,[5],inactive
same,Potency,[6],inactive
same,Potency,[7],17.8 µM (active)
CCCCC(CC)COC(=O)CCCCC(=O)OCc1ccccc1 (stereo not drawn),Potency,[1],inactive
same,Potency,[2],inactive
same,Potency,[3],inactive
same,Potency,[4],inactive
same,Potency,[5],inactive
same,Potency,[6],inactive
same,Potency,[7],inactive
O=C1OC2(c3ccc(O)cc3Oc3cc(O)ccc32)c2ccc(N=C=S)cc21,Potency,[1],inactive
same,Potency,[2],inactive
same,Potency,[3],inactive
same,Potency,[4],inactive
same,Potency,[5],inactive
same,Potency,[6],inactive
same,Potency,[7],inactive
Nc1nc2c(ncn2COCCO)c(=O)[nH]1,Potency,[1],inactive
same,Potency,[2],inactive
same,Potency,[3],inactive
same,Potency,[4],inactive
same,Potency,[5],inactive
same,Potency,[8],inactive
same,Potency,[9],inactive
COc1c(C)c2c(c(O)c1C/C=C(\C)CCC(=O)OCCN1CCOCC1)C(=O)OC2,Potency,[1],inactive
same,Potency,[2],inactive
same,Potency,[3],841 nM (active)
same,Potency,[4],inactive
same,Potency,[5],inactive
same,Potency,[8],inactive
same,Potency,[9],inactive
same,Potency,[7],inactive
C1CCC(SSC2CCCCC2)CC1,Potency,[1],inactive
same,Potency,[2],inactive
same,Potency,[3],inactive
same,Potency,[4],inactive
same,Potency,[5],inactive
same,Potency,[6],inactive
same,Potency,[7],inactive
C=C(C)c1cccc(C(=C)C)c1,Potency,[1],inactive
same,Potency,[2],inactive
same,Potency,[3],inactive
same,Potency,[4],inactive
same,Potency,[5],inactive
same,Potency,[6],inactive
same,Potency,[7],inactive
CC[N+](CC)(CC)CCOc1ccc(/C=C/c2ccccc2)cc1,Potency,[1],inactive
same,Potency,[2],inactive
same,Potency,[3],inactive
same,Potency,[4],inactive
same,Potency,[5],inactive
same,Potency,[8],inactive
same,Potency,[9],inactive
same,Potency,[7],15.5 µM (active)
CCCCC(CC)CN1CN(CC(CC)CCCC)CC(C)(N)C1 (stereo not drawn),Potency,[1],inactive
same,Potency,[2],inactive
same,Potency,[3],inactive
same,Potency,[4],inactive
same,Potency,[5],inactive
same,Potency,[8],inactive
same,Potency,[9],inactive
same,Potency,[7],0.309 µM (active)
c1cnccn1,Potency,[1],inactive
same,Potency,[2],inactive
same,Potency,[3],inactive
same,Potency,[4],inactive
same,Potency,[5],inactive
same,Potency,[6],inactive
same,Potency,[7],inactive
COc1cc(S(=O)(=O)O)c(C)cc1N=Nc1c(O)ccc2cc(S(=O)(=O)O)ccc12,Potency,[1],15.4 µM (active)
same,Potency,[2],inactive
same,Potency,[3],15400 nM (active)
same,Potency,[4],inactive
same,Potency,[5],19.3 µM (active)
same,Potency,[6],inactive
same,Potency,[7],35.6 µM (active)
Oc1ccccc1O,Potency,[1],inactive
same,Potency,[2],inactive
same,Potency,[3],27.6 µM (active) and 21.7 µM (active)
same,Potency,[4],inactive
same,Potency,[5],inactive
same,Potency,[6],22 µM (active) and inactive
same,Potency,[7],inactive
COC(C)=O,Potency,[1],inactive
same,Potency,[2],inactive
same,Potency,[3],inactive
same,Potency,[4],inactive
same,Potency,[5],inactive
same,Potency,[6],inactive
same,Potency,[7],inactive
CC(C)NC[C@@H](O)COc1ccc(CC(N)=O)cc1,Potency,[1],inactive
same,Potency,[2],inactive
same,Potency,[3],inactive
same,Potency,[4],inactive
same,Potency,[5],inactive
same,Potency,[9],inactive
Clc1sc(Cl)c(Cl)c1Cl,Potency,[1],inactive
same,Potency,[2],inactive
same,Potency,[3],inactive
same,Potency,[4],inactive
same,Potency,[5],inactive
same,Potency,[6],inactive
same,Potency,[7],inactive
O=[N+]([O-])c1cccc(C(F)(F)F)c1,Potency,[1],inactive
same,Potency,[2],inactive
same,Potency,[3],inactive
same,Potency,[4],inactive
same,Potency,[5],inactive
same,Potency,[6],inactive
same,Potency,[7],inactive
